# Assay results from PubChem BioAssay AID588342 (National Center for Advancing Translational Sciences (NCATS), 2011).
# About 25,000 (6.9%) of roughly 360,000 compounds were called active. Not shown: some 9% with an inconclusive outcome. The call rests on the fitted dose curve; in most records, active means well fitted inhibition curve with a large enough effect; inconclusive means small, poorly fitted or top-dose-only effect; inactive means flat fitted curve, though single readings scatter. Shown is part of a subset that was picked to be rich in actives.
# Molecular target: Luciferin 4-monooxygenase (Photinus pyralis) (UniProt P08659)
# Sequence (P08659 whole entry, looked up): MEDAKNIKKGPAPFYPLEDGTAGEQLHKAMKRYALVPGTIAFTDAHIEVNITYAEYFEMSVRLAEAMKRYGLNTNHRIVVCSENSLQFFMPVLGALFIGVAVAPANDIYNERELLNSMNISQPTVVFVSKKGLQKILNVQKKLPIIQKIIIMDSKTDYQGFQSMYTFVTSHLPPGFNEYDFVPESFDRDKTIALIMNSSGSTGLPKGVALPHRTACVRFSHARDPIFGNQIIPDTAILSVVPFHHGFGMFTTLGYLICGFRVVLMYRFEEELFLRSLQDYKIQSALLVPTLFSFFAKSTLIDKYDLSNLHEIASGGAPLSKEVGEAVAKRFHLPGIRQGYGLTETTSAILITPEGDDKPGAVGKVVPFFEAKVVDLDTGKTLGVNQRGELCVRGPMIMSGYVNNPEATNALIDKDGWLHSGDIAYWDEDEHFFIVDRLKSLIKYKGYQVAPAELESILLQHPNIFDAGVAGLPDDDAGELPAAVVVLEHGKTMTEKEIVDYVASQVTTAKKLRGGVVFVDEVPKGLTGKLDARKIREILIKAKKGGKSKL
# Test: qHTS profiling assay for firefly luciferase inhibitor/activator using purifed enzyme and Km concentrations of substrates (counterscreen for miR-21 project); further: nearly all actives have a fitted effect of over 55% in size;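 on activity change, negative = inhibition: plate controls were vehicle for no effect and reference inhibitor for full effect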
# Settings: purified FLuc, luminescence inhibition; series mostly up to 57.5 µM; activity change, negative = inhibition: at the top concentration
# Summary of the method: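 Purified P. pyralis luciferase, 10 nM final, with Km-level 10 uM D-luciferin and 10 uM ATP in 50 mM Tris acetate pH 7.5, 10 mM Mg acetate, 0.01% Tween-20, 0.05% BSA; 6-point qHTS titration about 60 µM downward; luminescence read.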
# Potency means the concentration at half of the fitted maximal effect.
SMILES,"activity change, negative = inhibition",Potency
COc1ccc(/C=N/NC(=O)CNC(=O)c2ccc(S(=O)(=O)N3CCCC3)cc2)c(OC)c1,-9.97% (inactive),
COc1ccc(C(CNC(=O)c2cc3c(s2)CCCC3)N2CCOCC2)cc1 (stereo unspecified),0.96% (inactive),
COc1cn(CC(=O)Nc2cccc(C)c2C)c(CN2CCCCC2)cc1=O,0.302% (inactive),
CCc1ccc(-c2nc(SCC(=O)NC3CCCC3)n[nH]2)cc1,,19 µM (active)
Cc1ccc(C)c(Nc2nnc(-c3ccc(C)c(S(=O)(=O)N4CCCCC4)c3)c3ccccc23)c1,-1.33% (inactive),
CCCc1cc(C(=O)Nc2ccc(C(=O)OC)cc2)cs1,-14.7% (inactive),
O=C(NCc1ccncc1)c1cccc(NS(=O)(=O)c2ccc(F)c(F)c2)c1,11.6% (inactive),
O=C(/C=C/c1ccco1)NC(=S)N1CCCCC1,-16.9% (inactive),
CCOC(=O)C1CCCN(Cc2nc(N)nc(Nc3ccc(C)cc3)n2)C1 (stereo unspecified),2.54% (inactive),
COc1cc(-c2cc3n(C)c(C)c(CCC(=O)Nc4ccc(F)cc4)c(=O)n3n2)cc(OC)c1OC,3.74% (inactive),
COc1ccc(S(=O)(=O)N2CCN(C(=O)NC3CCCCC3)CC2)cc1,1.01% (inactive),
Cc1ccc2nc(N3CCN(C(=O)c4ccco4)CC3)sc2c1,,10.7 µM (active)
CC(C)[C@H](NC(=O)c1ccc(F)cc1)C(=O)OCC(=O)NC(=O)c1cccn1C,0.441% (inactive),
COc1ccc(NC(=S)N2CCc3cc(OC)c(OC)cc3C2)cc1,-3.32% (inactive),
CCOC(=O)c1sc(NC(=O)C(CC)Sc2nccn2C)nc1C (stereo unspecified),4.46% (inactive),
CCCCN(CC)C(=S)Nc1ccc2nc3n(c(=O)c2c1)CCCCC3,3.88% (inactive),
CSc1ccc(C#N)cc1NC(=O)c1cccc(Cl)c1,-1.26% (inactive),
O=C(Nn1cnc2ccccc2c1=O)c1ccc(F)cc1Cl,,13.5 µM (active)
COc1ccc(C(=O)Nc2ccc(-n3nncc3C(C)(C)C)cc2)cc1,-11.1% (inactive),
O=C(Cn1cc(C(=O)c2cccs2)c2ccccc21)NCc1cccs1,,19 µM (active)
C=CCn1c(C)cc(C2=NNC(=NCC)SC2)c1C,,0.151 µM (active)
CSc1ccc(CCNC(=O)c2ccc3c(c2)nc2n3CCOC2)cc1,-18.1% (inactive),

SMILES,"activity change, negative = inhibition",Potency
CCOc1ccc(N=C2NC(=O)S/C2=C\c2ccc(O)cc2)cc1,-7.47% (inactive),
COCCNS(=O)(=O)c1cc(-c2nn3c(C)nnc3c3ccccc23)ccc1C,-2.57% (inactive),
COc1ccc(Br)cc1CN1CCN(C(=O)c2cccc(OC)c2OC)CC1,5.02% (inactive),
NC(=O)CSc1c[nH]c2ccccc12,-10.3% (inactive),
CCc1ccc(NC(=O)N2CCN(c3ccccc3)CC2)cc1,-19.9% (inactive),
Cc1ccc2[nH]c(=O)c(COC(=O)c3ccccn3)cc2c1,11.8% (inactive),
O=[N+]([O-])/C=C1\CCCCCN1,-0.667% (inactive),
COc1ccc(CC(=O)Nc2ccc(-c3nc4ccccc4s3)c(C)c2)cc1,-10.8% (inactive),
CCCc1ccc(OCc2ccc(C(=O)N/N=C/c3cccc([N+](=O)[O-])c3)o2)c(OC)c1,0.233% (inactive),
COc1ccc(-c2cn3nc(N4CCC(C(=O)Nc5cccc(C)c5C)CC4)sc3n2)cc1,-1.45% (inactive),
CCc1ccccc1NC(=O)c1sc2nc3c(cc2c1N)CN(Cc1ccccc1)CC3,-6% (inactive),
COc1ccc(-c2nc(Cn3c(=O)cc(C)c4c(C)nn(-c5ccccc5)c43)c(C)o2)cc1OC,-0.0045% (inactive),
CCOC(=O)c1ccc(NC(=O)c2ncn(-c3ccccc3)n2)cc1,-1.44% (inactive),
Cc1c(Cl)cccc1-c1ccc(CNCCCSc2nnnn2C)o1,-8.45% (inactive),
COc1ccc(N(CC(=O)NCCc2ccc(Cl)cc2)S(=O)(=O)c2c(C)nn(C)c2C)cc1,-0.382% (inactive),
CCOC(=O)Cn1c(=O)n(-c2ccccc2OC)c2nc(-c3cccc(F)c3)nc(C(N)=O)c21,-8.14% (inactive),
COC(=O)c1ccc(Sc2ccc(F)cc2)c(N)c1,,21.3 µM (active)
Cc1ccccc1CNC(=O)C1CCCN(S(=O)(=O)N(C)c2ccc(F)cc2)C1 (stereo unspecified),4.61% (inactive),
O=C(Nc1ccc(-c2nnc(-c3ccccc3)o2)cc1)C1CCCO1 (stereo unspecified),,3.38 µM (active)
CCOc1ccc(C(=O)c2cn(Cc3ccccc3OC)c3ccc(F)cc3c2=O)cc1,0.01% (inactive),
O=C(c1ccc(Cl)nc1)N1CCN(S(=O)(=O)c2ccc3c(c2)OCCO3)CC1,-2.36% (inactive),
CCCCNC(=O)C1CCCN(c2nnc(C)c3c(C)n(-c4ccc(Cl)cc4)nc23)C1 (stereo unspecified),-6.66% (inactive),

SMILES,"activity change, negative = inhibition",Potency
CC(=O)Nc1ccc(S(=O)(=O)N2CCN(c3ccccc3)CC2)cc1,-1.03% (inactive),
Cc1cccc(C)c1NC(=O)CN1C(=O)C(C)Oc2ccccc21 (stereo unspecified),1.07% (inactive),
S=C(NCc1cccnc1)Nc1ccc(Cl)cc1Cl,-0.282% (inactive),
COc1ccc(Cl)cc1N(C)C(=O)c1cc2c(=O)oc3ccc(C)cc3c2s1,0.493% (inactive),
O=C(CSc1nnc(SCc2ccc(Cl)cc2)s1)N/N=C/c1ccccc1Cl,,6.01 µM (active)
COc1ccccc1C(CNC(=O)c1cccc(S(=O)(=O)Nc2ccc(F)cc2)c1)N(C)C (stereo unspecified),-2.1% (inactive),
CCCCn1c(N)c(N(CCC(C)C)C(=O)COC(=O)c2ccc(CC)cc2)c(=O)[nH]c1=O,-0.0866% (inactive),
C/C(=N\Nc1nc2ccccc2[nH]1)c1cccs1,,2.69 µM (active)
O=C(/C=C/Sc1ncn[nH]1)c1ccc(Cl)cc1,,1.9 µM (active)
Cc1cc(C)c2oc(C(=O)Nc3ccc(S(=O)(=O)N4CCCCCC4)cc3)cc(=O)c2c1,-2.56% (inactive),
CCc1ccc(C(=O)CC2(O)C(=O)N(CCc3ccccc3)c3ccc(Br)cc32)cc1 (stereo unspecified),-0.823% (inactive),
CCS(=O)(=O)c1nc(S(=O)(=O)c2ccc(C)cc2)c(NCc2ccc(Cl)cc2)s1,-6.34% (inactive),
CCOC(=O)N1CCc2c(sc3c2c(=O)n(-c2ccc(CC)cc2)c(=O)n3C)C1,0.141% (inactive),
CC(=O)c1cnc(-c2ccccc2)s1,-17.3% (inactive),
CCN(CC)S(=O)(=O)c1ccc2c(c1)c(=O)c(C(=O)N1CCN(c3cccc(Cl)c3)CC1)cn2C,-3.84% (inactive),
O=C(CSc1ncc(S(=O)(=O)c2ccc(Br)cc2)c(=O)[nH]1)Nc1ccc2c(c1)OCCO2,,9.53 µM (active)
CCn1c2c(c(=O)n3ncc(C(=O)N4CCN(c5ccccc5)CC4)c13)CN(Cc1ccc(OC)cc1)CC2,-2.48% (inactive),
CN=C1S/C(=C\c2ccc(Sc3ccc(Cl)cc3)o2)C(=O)N1C,-3.48% (inactive),
NCCCCCC(=O)N/N=C/c1ccc2nccnc2c1,-0.587% (inactive),
Nc1nonc1C(=O)NCCc1ccccc1,-0.421% (inactive),
Cc1cc2nc(SCCN3CCOCC3)[nH]c2cc1C,,19 µM (active)
CCN(CCCNC(=O)Cn1ncc2c3ccccc3n(C)c2c1=O)Cc1ccccc1,-13.7% (inactive),

SMILES,"activity change, negative = inhibition",Potency
NC(=O)COc1ccccc1C(=O)NC12CC3CC(CC(C3)C1)C2,-0.909% (inactive),
Cc1ccc(CNS(=O)(=O)CCNC(=O)c2ccccc2)cc1,-1.29% (inactive),
O=C(CN1CCN(c2nc(-c3ccccc3)cs2)CC1)NCc1ccc2c(c1)OCO2,-1.74% (inactive),
Cc1ccccc1C(=O)NC(=S)Nc1ccc(N2CCN(C(=O)c3ccccc3)CC2)cc1,2.99% (inactive),
COc1ccc(CCNC(=O)COC(=O)Cc2cccc(F)c2)cc1,-0.275% (inactive),
Cc1ccc(SCC(=O)c2cc(C)c(OC(=S)N(C)C)c(C)c2)cc1,,8.49 µM (active)
Cc1ccc(C(=O)OCC(=O)NCc2ccc3c(c2)OCO3)s1,-2.21% (inactive),
COC(=O)c1c(NC(C)=O)sc(C(=O)Nc2ccccc2OC)c1C,-3.92% (inactive),
CCOC(=O)c1c(NC(=O)/C(C#N)=C/c2ccccc2)sc2c1CCC2,-1.39% (inactive),
COc1cc(NS(=O)(=O)c2ccc(NC(C)=O)cc2)cc(OC)c1,-1.03% (inactive),
N=C1/C(=C/c2cccn2-c2cccc([N+](=O)[O-])c2)C(=O)N=C2SC=CN12,4.38% (inactive),
CCCN=C1NC(=O)C(CC(=O)NCCc2ccc(OC)c(OC)c2)S1 (stereo unspecified),3.61% (inactive),
COc1ccc(C(=S)Nc2ccccc2)cc1,,13.5 µM (active)
Cc1cccc(S(=O)(=O)CC(=O)Nc2nc(-c3ccccc3)cs2)c1,-15.7% (inactive),
O=C(Nc1ccc(S(=O)(=O)N2CCCCC2)cc1)C1CCN(C(=O)c2ccc(F)cc2)CC1,-0.175% (inactive),
O=C(CSc1nc2ccccc2c(=O)n1CCCO)NC1CC1,0.433% (inactive),
CCOc1ccc(C(=O)NCC(=O)N2CCN(c3ccc(C(F)(F)F)cn3)CC2)cc1,6.42% (inactive),
Cc1cccc(N2CCN(c3c(CN4CCCC4)c(=O)oc4ccccc34)CC2)c1C,-0.54% (inactive),
COc1ccc(NC(=O)C2CCCN(S(=O)(=O)c3c(C)[nH]c(=O)[nH]c3=O)C2)c(OC)c1 (stereo unspecified),0.23% (inactive),
O=C(NCc1ccc2c(c1)CCN2C(=O)c1ccccc1)c1ccccc1,-4.72% (inactive),
O=C(CCS(=O)(=O)c1ccc2c(c1)NC(=O)CO2)Nc1cccc(C(F)(F)F)c1,-2.12% (inactive),
COc1ccc(C(=O)Nc2ccc3c(c2)OCO3)cc1OC,,10.7 µM (active)

SMILES,"activity change, negative = inhibition",Potency
O=C(Nc1ccccc1)O/N=C1\CCCCC1c1ccc([N+](=O)[O-])cc1[N+](=O)[O-] (stereo unspecified),4.78% (inactive),
Cc1ccc(-n2c(SCC(=O)N3CCC(C(=O)O)CC3)nc3ccccc3c2=O)cc1C,,13.5 µM (active)
O=C(Nc1cccc(Cl)c1)Nc1ccccc1NS(=O)(=O)c1cccs1,,16.9 µM (active)
COc1ccc(OC)c(S(=O)(=O)Nc2cccc(-c3ccc4nncn4n3)c2)c1,-5.1% (inactive),
O=S(=O)(Nc1ccccc1)c1ccc(NS(=O)(=O)c2cccs2)cc1,0.235% (inactive),
Oc1ccc(N=Cc2sc3ccccc3c2Cl)cc1,,5.36 µM (active)
Cc1cccc(C(=O)N2c3nc(-c4ccco4)nn3C3(CCCCC3)[C@@H]3CCCC[C@@H]32)c1,-9.38% (inactive),
CC(=O)Oc1ccc2c(C)c(CC(C)O)c(=O)oc2c1 (stereo unspecified),-1.05% (inactive),
COCCCNC(NC(=O)c1ccc(C)cc1)C(Cl)(Cl)Cl (stereo unspecified),-0.651% (inactive),
O=C(Nc1ccc(N2CCOCC2)cc1)c1ccc2c(c1)OCO2,,10.7 µM (active)
CCc1ccc2nc3sc(C(=O)Nc4nnc(CC)s4)c(N)c3cc2c1,,2.39 µM (active)
Cc1cc(=O)c2cc(C(=O)Nc3cccc(C)c3C)ccc2[nH]1,-4.94% (inactive),
CC(C)CC(=O)NC(=S)NCc1ccccc1,-2.33% (inactive),
COc1ccc(CCC(C)N2CCc3ccccc3C2)cc1 (stereo unspecified),-0.635% (inactive),
Cc1ccc(C(=O)COC(=O)CCN2C(=O)C3C4CCC(C4)C3C2=O)cc1C (stereo unspecified),,10.7 µM (active)
Cc1cc(C)c(OCC(=O)N/N=C/c2ccco2)c(C)c1,4.89% (inactive),
Cc1nc2sc(C(=O)c3ccccc3)c(N)c2c2c1CCCC2,,10.7 µM (active)
CC(C)CC(=O)N1CCN(Cc2ccccc2Br)CC1,1.19% (inactive),
